We go through 52 molecules from PubChem BioAssay AID2187 (The Scripps Research Institute Molecular Screening Center, 2009).

About 1,200 (92%) of roughly 1,300 compounds were called active.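 How the source made its calls: active means inhibition of the VIM-2 beta-lactamase enzyme above about 11% from the earlier first-round screen (limit read from the data); inactive means the rest.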 The set was probably picked from earlier hits. A selection follows.

The experiment has as its system VIM-2 metallo-beta-lactamase (Pseudomonas aeruginosa). Kind of experiment: inhibition of VIM-2 nitrocefin hydrolysis – biochemical, epi-absorbance, hits shared with IMP-1 screen, confirmation (AID 2187).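 Further: 0% = VIM-2 with DMSO and 100% = buffer wells without enzyme.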 As to conditions: purified VIM-2, nitrocefin hydrolysis, at 5.6 µM, hits give high values.
On to `O=C(NC(=S)Nc1ccccc1C(=O)O)c1ccc(-c2ccc(Br)cc2)o1`, for which the inhibition was 8.47% (active).
With `CCOCCCNc1c(CC)c(C)c(C#N)c2nc3ccccc3n12` the figure was 20.6% (active).
With `Fc1ccc(-c2ccc(CNCc3ccccn3)o2)cc1Cl` the figure was 54.3% (active); with `Cc1cc(-c2ccc(/C=N/n3cnnc3)o2)c([N+](=O)[O-])cc1C`, 69.9% (active); with `COc1ccc(Nc2cc(C)nc(-n3nc(C)cc3C)n2)cc1`, 25.1% (active).
Then `Cn1c2ccccc2c(=O)c2c(O)cccc21`, with 38.6% (active); and `C=CCn1c(-c2ccccc2OCC)n[nH]c1=S`, with 24.7% (active).
Regarding `CCOc1cc(/C=C2\SC(N3CCCCC3)=NC2=O)ccc1O`, the inhibition is 19% (active).
Then `CCN1CCCC1CNC(=O)c1cc2c(=O)n(C)c3ccccc3c2n1C` (configuration not stated), with 32.5% (active); and `CCN1CCN(C(=O)Cn2nc(C)n3c(cc4c(OC)cccc43)c2=O)CC1`, with 41.4% (active).
Then `Clc1cc(-c2ccc(/C=N/n3cnnc3)o2)ccc1Br`, with 57% (active); and `Cc1ccc2nc(C)c3c(c2c1)N(c1ccccc1)CC3`, with 25.2% (active).
Then `CC(=O)c1ccc(-c2ccc(Cn3c(C)nc4cc(N)c(C)nc43)cc2)cc1`, with 26.6% (active); and `COc1ccc(CCn2c(=N)c(C(=O)NCC3CCCO3)cc3c(=O)n4cccc(C)c4nc32)cc1OC` (configuration not stated), with 27.6% (active); and `CCCc1ccc(OCCNC(=O)c2ccco2)cc1`, with 0.92% (inactive).
On to `COc1ccc(/C=N/N(C)C2=NS(=O)(=O)c3ccccc32)cc1OC`, for which the inhibition is 20.6% (active).
As for `Cc1cc([N+](=O)[O-])c(-c2ccc(/C=N/n3cnnc3)o2)cc1Cl`, the inhibition was 67.5% (active).
Then `CCOC(=O)N1CCN(C(=O)C2CCN(c3ncnc4c3sc3cccc(F)c34)CC2)CC1`, with 22% (active); and `NC(=O)C1CCN(C(=O)COc2ccc3c4c(c(=O)oc3c2)CCC4)CC1`, with 22.5% (active); and `Cc1nc2ccccc2c2oc(C(=O)NCCCN3CCC(C)CC3)cc12`, with 29.2% (active).
Then `Nc1nnc2c(C(F)(F)F)nc3ccccc3n12`, with 21.3% (active); and `Cc1cc(NCc2ccco2)n2c(nc3ccccc32)c1C#N`, with 53% (active); and `COc1cc(/C=N/Nc2nn3cnnc3c3ccccc23)cc(OC)c1OC`, with 53.9% (active).
In the case of `CCN(CC)c1ccc2cc(C(N)=O)/c(=N\NC(=O)c3ccncc3)oc2c1`, the inhibition was 37.4% (active).
With `CN1CCN(c2ccc(NC(=O)c3ccc4c(c3)[nH]c(=O)n4Cc3ccc(F)cc3)cc2)CC1` the figure was 33.6% (active).
With `Cn1c(=O)c2c(nc(N3CCOCC3)n2CCNC2=NCCC2)n(C)c1=O` the figure was 28% (active); with `O=C(COc1cc2oc(=O)c3c(c2cc1Cl)CCC3)NCCCN1CCOCC1`, 34.9% (active); with `O=c1[nH]c(-c2ccccc2)c(-c2ccccc2)[nH]1`, 45.7% (active).
Then `CNC(=O)c1ccsc1NC(=O)c1ccc(S(=O)(=O)N2CCOCC2)cc1`, with 26.7% (active).
Regarding `COC(=O)c1ccc(-c2noc(CN(Cc3ccccn3)CC3CCCO3)n2)cc1` (configuration not stated), the inhibition was 26.8% (active).
With `COc1ccc(Cc2nnc(NS(=O)(=O)Cc3ccccc3)s2)cc1` the figure was 21.1% (active); with `Cc1cccn2c(=O)c(C=O)c(Nc3ccc(S(N)(=O)=O)cc3)nc12`, 26.6% (active); with `COc1nc(N=C(N)N)nc2c(C)cccc12`, 24.9% (active).
Then `CC(NS(=O)(=O)c1ccccc1)c1n[nH]c(=S)n1-c1ccccc1` (configuration not stated), with 28.1% (active).
As to `Cc1cc(C)c2nc3nc(C)cc(C)c3c(N)c2c1`, the inhibition is 28.1% (active).
Then `COc1cc(-c2nn3c(-c4cccc(C)c4)nnc3s2)cc(OC)c1OC`, with 22.1% (active).
Take `CCOc1cc(/C=C2\SC(N3CCCC(C)C3)=NC2=O)ccc1O` (configuration not stated): the inhibition is 20.7% (active).
Then `O=C(NCCCN1CCOCC1)c1cnn2c(-c3ccccc3)cc(-c3ccccc3)nc12`, with 45.4% (active); and `CCC1CCCCN1CCCNC(=O)c1cc2c(Cl)nc3ccccc3c2s1` (configuration not stated), with 32.2% (active); and `O=C1Nc2cc(C(=O)N3CCC(N4CCCCC4)CC3)ccc2S/C1=C\c1ccccc1`, with 38.5% (active).
For `Nc1cccc2c1C(=O)N(Cc1nnc(-c3ccccc3Br)o1)C2=O`, the inhibition is 18.7% (active).
Turning to `COc1cc(NC(=O)C2=C(C)OCCS2)c(Cl)cc1C(=O)NCCN1CCN(C)CC1`, the inhibition is 34.3% (active).
With `CCN1CCN(CCNC(=O)c2ccc3c(c2)NC(=O)/C(=C\c2ccc(OC)c(OC)c2)S3)CC1` the figure was 30.4% (active).
Regarding `CC1CCCC(C)N1CCCNC(=O)c1cc2c(=O)n(C)c3ccccc3c2n1C` (configuration not stated), the inhibition is 29.3% (active).
Then `COC(=O)c1c(NC(=O)c2ccc(S(=O)(=O)N3CCOCC3)cc2)sc2c1CCN(C(C)C)C2`, with 71.3% (active); and `COc1ccc(-c2nn3c(-c4ccccc4)nnc3s2)cc1OC`, with 34.6% (active); and `CCc1cc(=O)oc2cc(C)cc(OCC(=O)N3CCC[C@@H]3C(=O)O)c12`, with 19.7% (active).
Then `Cn1c(-c2sccc2OCc2cccc(C(F)(F)F)c2)n[nH]c1=S`, with 37.3% (active).
With `CN(C)CCNc1ccc(-c2n[nH]c(=O)c3ccccc23)cc1[N+](=O)[O-]` the figure was 84.4% (active).
For `CC(C)(C)CC(=O)Nc1nnc(SCC(=O)NCc2cccs2)s1`, the inhibition was 27.4% (active).
Then `CCN(CC)CCOc1ccc2c(c1)C(=NNC(=O)c1ccccn1)c1cc(OCCN(CC)CC)ccc1-2`, with 43.4% (active).
With `Cc1ccc(Cl)cc1-c1ccc(/C=N/n2cnnc2)o1` the figure was 41.2% (active).
